A selection: hits, their analogues and other compounds. The true share with any hit is near 5.2%.
APOBEC3A inh – APOBEC3A ssDNA deaminase inhibitors, primary screen, selectivity assay for APOBEC3G inhibitor project, biochemical, FAM/TAMRA oligo cleavage fluorescence; DNA dC->dU-editing enzyme APOBEC-3A (Homo sapiens), P31941; recombinant A3A, FAM/TAMRA ssDNA deamination fluorescence; inhibition, % at 20 µM; 330,000 tested, 0.41% active; AID 493011, 2011;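 active = at least 40% inhibition at 20 µM here, with at most 30% in a related deaminase screen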
ALR H2O2 inh – inhibitors of human ALR sulfhydryl oxidase, primary screen, biochemical, H2O2 detection, HRP-luminol luminescence, single point. inhibition, % (no concentration beside the values). 290,000 tested, 3.8% active. purified ALR, DTT oxidation. FAD-linked sulfhydryl oxidase ALR (Homo sapiens), P55789;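 active = mean replicate inhibition above about 79%, with every replicate also reaching it, limit read from the data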
PfM18AAP inh – PfM18AAP inhibitors, malaria aminopeptidase, primary screen, biochemical, QFRET, recombinant enzyme. M18 aspartyl aminopeptidase (Plasmodium falciparum 3D7). H-Glu-NHMec fluorogenic cleavage. inhibition, % at 7.35 µM. 290,000 tested, 1.2% active;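 active = inhibition above the campaign mean inhibition over all tested compounds plus 3 SD, cut at about 28% in these data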
A3G deaminase – APOBEC3G DNA deaminase inhibitors, primary screen, biochemical, fluorescence, single-stranded DNA substrate, uHTS. DNA dC->dU-editing enzyme APOBEC-3G (Homo sapiens), Q9HC16. recombinant A3G, ssDNA deamination FAM/TAMRA fluorescence. inhibition, % at 20 µM. 330,000 tested, 0.28% active;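 active = inhibition of at least 40% at 20 µM, with no more than 30% in the related APOBEC3A deaminase screen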
NRP1-CendR mod – modulators of CendR peptide binding to NRP-1, primary screen, biochemical, fluorescence polarization, uHTS; inhibition, % at 25 µM; Neuropilin-1 (Homo sapiens), O14786; 360,000 tested, 0.85% active; FAM-RPARPAR peptide binding to NRP-1; AID 602438, 2012;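 active = inhibition or corrected inhibition above about 18%, plus a signal ratio from 0.5 to 1.5, limit read from the data, passing the limit was not always enough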
Target sequence (O14786 whole entry, looked up): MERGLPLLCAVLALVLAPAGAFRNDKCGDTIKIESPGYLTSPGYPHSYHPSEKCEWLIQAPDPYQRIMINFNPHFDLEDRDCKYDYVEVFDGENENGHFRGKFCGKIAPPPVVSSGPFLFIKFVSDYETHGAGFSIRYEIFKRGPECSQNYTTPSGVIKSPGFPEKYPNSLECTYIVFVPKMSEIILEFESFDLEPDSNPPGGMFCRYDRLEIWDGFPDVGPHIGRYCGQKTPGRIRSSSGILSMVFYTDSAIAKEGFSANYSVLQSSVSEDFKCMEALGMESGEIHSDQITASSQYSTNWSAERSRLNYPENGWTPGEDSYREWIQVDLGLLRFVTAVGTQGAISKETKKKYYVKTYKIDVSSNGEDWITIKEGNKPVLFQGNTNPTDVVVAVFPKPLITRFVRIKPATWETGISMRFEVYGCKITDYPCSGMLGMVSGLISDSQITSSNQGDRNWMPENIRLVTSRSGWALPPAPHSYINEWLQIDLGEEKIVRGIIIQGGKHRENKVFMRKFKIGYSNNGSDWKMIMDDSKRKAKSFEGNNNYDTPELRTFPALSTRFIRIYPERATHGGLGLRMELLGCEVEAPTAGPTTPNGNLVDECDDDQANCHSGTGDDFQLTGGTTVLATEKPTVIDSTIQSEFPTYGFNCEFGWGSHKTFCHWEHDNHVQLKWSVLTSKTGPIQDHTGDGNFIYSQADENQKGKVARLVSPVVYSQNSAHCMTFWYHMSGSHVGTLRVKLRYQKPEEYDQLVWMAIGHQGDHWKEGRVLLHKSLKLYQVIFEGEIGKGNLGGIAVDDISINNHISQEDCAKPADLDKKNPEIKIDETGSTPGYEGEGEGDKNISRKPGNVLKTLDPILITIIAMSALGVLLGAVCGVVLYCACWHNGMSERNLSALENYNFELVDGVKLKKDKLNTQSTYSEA
Yeast superoxide – reduction of superoxide in aged yeast, primary screen, HTS. S. cerevisiae aged cells, superoxide DHE fluorescence; stronger effect = lower value. superoxide response (% of plate mean), % at 10 µM. 330,000 tested, 0.18% active;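 active = superoxide response under a set limit, about three screen SD below normal, cut at about 65% in these data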;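 note: yeast aged for seven days with compound at 30 °C before DHE staining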
Numbers stand for hits.

For Cc1nc2c(OCCC3CCCCC3)cccn2c1N(C)C(=O)CCC1CCCC1 the results were NRP1-CendR mod 26.
`O=C(Nc1ccc(O)cc1)c1cccc(Oc2ccc([N+](=O)[O-])cc2)c1` gave APOBEC3A inh inactive, ALR H2O2 inh 99, PfM18AAP inh inactive, A3G deaminase inactive, NRP1-CendR mod inactive and Yeast superoxide inactive.
Screening Cc1ccc(NS(=O)(=O)c2cc([N+](=O)[O-])ccc2NNC(=S)Nc2cccc(Cl)c2)c(C)c1 returned ALR H2O2 inh inactive, PfM18AAP inh 32, NRP1-CendR mod inactive and Yeast superoxide inactive.
For CCOC(=O)Cc1csc(NC(=O)COc2ccc(C)c(C)c2)n1 the results were APOBEC3A inh inactive, ALR H2O2 inh inactive, PfM18AAP inh inactive, A3G deaminase inactive, NRP1-CendR mod inactive and Yeast superoxide inactive.
`CN(C)S(=O)(=O)c1ccc(/C(O)=C2/C(=O)C(=O)N(Cc3cccnc3)C2c2ccco2)cc1` (stereo not drawn) gave APOBEC3A inh inactive, ALR H2O2 inh inactive, PfM18AAP inh inactive, A3G deaminase inactive, NRP1-CendR mod inactive and Yeast superoxide inactive.
Screening Cc1cc(=O)[nH]c2cc(O)ccc12 returned APOBEC3A inh inactive, ALR H2O2 inh inactive, PfM18AAP inh inactive, A3G deaminase inactive, NRP1-CendR mod inactive and Yeast superoxide inactive.
Screening CCn1c(=O)cc(SCC(=O)NCc2ccccn2)c2ccccc21 returned APOBEC3A inh inactive, ALR H2O2 inh 98, PfM18AAP inh inactive, A3G deaminase inactive, NRP1-CendR mod inactive and Yeast superoxide inactive.
CN(C)c1ccc(CNc2ccccn2)cc1 was read as APOBEC3A inh inactive, ALR H2O2 inh 98, PfM18AAP inh inactive, A3G deaminase inactive, NRP1-CendR mod inactive and Yeast superoxide inactive.
`CN1CCN(c2ccccc2NC(=O)c2ccc(-c3cccc([N+](=O)[O-])c3)o2)CC1` gave ALR H2O2 inh inactive, PfM18AAP inh inactive, NRP1-CendR mod 45 and Yeast superoxide inactive.
For Cc1cc(C)cc(Cn2ncc(Cl)c(Cl)c2=O)c1 the results were ALR H2O2 inh 96, PfM18AAP inh inactive and Yeast superoxide inactive.
C=CCn1c(SCC(C)=O)nc2scc(-c3ccc(C)o3)c2c1=O was read as APOBEC3A inh inactive, ALR H2O2 inh 96, PfM18AAP inh inactive, A3G deaminase inactive, NRP1-CendR mod inactive and Yeast superoxide inactive.
CCN1CCCc2cc(CN(CCN3CCOCC3)C(=S)Nc3cccc(C)c3)ccc21 was read as APOBEC3A inh inactive, ALR H2O2 inh 95, PfM18AAP inh inactive, A3G deaminase inactive, NRP1-CendR mod inactive and Yeast superoxide inactive.
Screening O=S(=O)(NCCc1ccccc1)c1cccc2cccnc12 returned APOBEC3A inh inactive, ALR H2O2 inh inactive, PfM18AAP inh inactive, A3G deaminase inactive, NRP1-CendR mod inactive and Yeast superoxide inactive.
`CCCOc1ccc(/C=C/c2[nH]c(=O)[nH]c(=O)c2[N+](=O)[O-])cc1OCC` gave APOBEC3A inh inactive, ALR H2O2 inh inactive, PfM18AAP inh inactive, A3G deaminase inactive, NRP1-CendR mod inactive and Yeast superoxide inactive.
For Cc1nn(-c2cc(N3CCCCC3)ccc2N)c(=O)c2ccccc12 the results were APOBEC3A inh inactive, ALR H2O2 inh 99, PfM18AAP inh inactive, A3G deaminase inactive, NRP1-CendR mod inactive and Yeast superoxide inactive.
Screening CN(C)c1ccc(/C=C(\C#N)C(=O)NCc2ccco2)cc1 returned APOBEC3A inh inactive, PfM18AAP inh inactive, A3G deaminase inactive and Yeast superoxide inactive.
Screening Cc1ccc(CSC(Nc2ccc(F)cc2)=C(C#N)C#N)cc1 returned APOBEC3A inh inactive, ALR H2O2 inh inactive, PfM18AAP inh inactive, A3G deaminase inactive, NRP1-CendR mod inactive and Yeast superoxide inactive.
